The record followed here is PubChem BioAssay (NCATS).

In assay [1] the target is Cytochrome P450 1A2 (Homo sapiens) (UniProt P05177). Briefly: p450-cyp1a2 (AID 410; calls by dose curve; further: potency means the concentration at half of the fitted maximal effect;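 on activity change, negative = inhibition: -100% = full effect of reference inhibitor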). In outline: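 Luminescent readout of luciferin formed from Luciferin-ME by human CYP1A2; data normalized against complete inhibition by 57 uM furafylline. Enzyme 20nM, substrate 100uM at Km, 100mM KPO4 buffer, 60 min reaction at room temperature.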
Cytochrome P450 1A2 (Homo sapiens), sequence (P05177 whole entry, looked up): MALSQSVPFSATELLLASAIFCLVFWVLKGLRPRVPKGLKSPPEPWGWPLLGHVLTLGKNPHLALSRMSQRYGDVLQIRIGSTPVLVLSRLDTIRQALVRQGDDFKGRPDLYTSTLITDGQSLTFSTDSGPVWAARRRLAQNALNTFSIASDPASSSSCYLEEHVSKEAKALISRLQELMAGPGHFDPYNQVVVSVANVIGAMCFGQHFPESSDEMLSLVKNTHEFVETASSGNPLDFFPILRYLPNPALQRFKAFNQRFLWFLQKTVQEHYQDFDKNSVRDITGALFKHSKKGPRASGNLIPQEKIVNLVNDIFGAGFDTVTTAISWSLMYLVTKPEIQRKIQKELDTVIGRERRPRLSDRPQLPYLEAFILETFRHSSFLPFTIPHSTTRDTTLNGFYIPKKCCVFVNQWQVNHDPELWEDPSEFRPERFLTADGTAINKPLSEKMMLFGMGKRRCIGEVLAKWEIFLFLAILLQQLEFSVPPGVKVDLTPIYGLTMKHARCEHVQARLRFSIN
Assay [2] concerns the target Glucocorticoid receptor (Homo sapiens) (UniProt P04150). The experiment in a line: GR-GFP Redistribution (AID 450;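 active means compounds whose dose series gives a full or clear partial fitted curve of increased nuclear translocation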; further: potency means the concentration at half of the fitted maximal effect). The settings on record: U2OS GR-GFP nuclear translocation, laser cytometry, 2 h.
For assay [3] the target is unchanged. The experiment in a line: GR-EFC Redistribution (AID 451; calls by dose curve; further: potency means the concentration at half of the fitted maximal effect). Conditions: CHO-K1 GR-EFC translocation, beta-gal luminescence, 2 h. The procedure, abridged:
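Translocation of GR-ED fusion to nuclear EA restores b-gal, read by luminescence after 1 h room-temperature detection. Engineered CHO-K1 biosensor cells, 1,000/well, exposed 2 h at 37 C to titrations up to 46 uM final.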

Assay [4] addresses 3',5'-cyclic-AMP phosphodiesterase 4B (Homo sapiens) (UniProt Q07343). The experiment in a line: qHTS Assay for Inhibitors of PDE-IV (AID 607; active means well fitted activation curve with a large enough effect in the main read-out, with a control signal flat, not every such curve was filed as active; further: % of control where 0% means no effect). In outline: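 The readout is membrane depolarisation from a cAMP-sensing CNG channel, detected with a potential dye at ex 535/em 590. Cells were HEK293-derived (endogenous PDE-IV) at 1000 cells/well, titrated up to 22.9 uM final.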
On the technique in general: In qHTS, concentration-response curves come from the screen itself.

The target of assay [5] is Guanine nucleotide-binding protein G(i) subunit alpha-1 (Homo sapiens) (UniProt P63096). The experiment in a line: qHTS Assay for Inhibitors of RGS12 GoLoco Motif Activity (Green Fluorophore) (AID 879).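 Further: 0% = labeled peptide with Gαi1 and full inhibition = labeled peptide alone without protein; negative values mean loss of peptide binding seen as reduced polarization.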 In outline:
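Fluorescence polarization assay: 50 nM Gαi1 with 10 nM FITC-labeled RGS12 GoLoco peptide in 10 mM Tris pH 7.5, 150 mM NaCl, 0.1 mM GDP, 0.05% NP40, 10 min at room temperature with compound.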

Assay [6] deals with Pyruvate kinase (Leishmania mexicana) (UniProt Q27686). The experiment in a line: qHTS Validation Assay for Inhibitors of Leishmania Mexicana Pyruvate Kinase (AID 945).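 Further: 0% = DMSO only neutral control wells.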 In outline: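 LmPYK E451W 0.2 nM; 0.5 mM PEP, 0.1 mM ADP, 7 mM MgCl2, 50 mM KCl, imidazole pH 7.2, 0.01% Tween 20, 0.05% BSA; 1 h RT; PKLight luminescence; DMSO-normalized.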
Pyruvate kinase (Leishmania mexicana), sequence (Q27686 2-499 E452W): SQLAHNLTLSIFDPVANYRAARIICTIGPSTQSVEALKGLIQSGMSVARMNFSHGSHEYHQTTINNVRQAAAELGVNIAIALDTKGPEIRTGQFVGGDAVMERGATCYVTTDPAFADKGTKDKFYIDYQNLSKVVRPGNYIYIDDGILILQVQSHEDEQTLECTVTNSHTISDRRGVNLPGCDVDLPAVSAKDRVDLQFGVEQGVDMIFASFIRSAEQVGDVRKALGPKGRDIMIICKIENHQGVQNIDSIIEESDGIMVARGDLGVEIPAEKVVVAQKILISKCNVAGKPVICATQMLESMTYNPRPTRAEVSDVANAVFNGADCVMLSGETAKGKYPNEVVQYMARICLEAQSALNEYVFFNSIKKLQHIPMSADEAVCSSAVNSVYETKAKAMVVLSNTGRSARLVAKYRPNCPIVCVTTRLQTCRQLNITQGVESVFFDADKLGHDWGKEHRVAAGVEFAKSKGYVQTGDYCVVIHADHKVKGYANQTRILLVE
The target of assay [7] is Pyruvate kinase PKM (Homo sapiens) (UniProt P14618). Briefly: qHTS Assay for Activators of Human Muscle Pyruvate Kinase (AID 954; active means well fitted curve in the direction sought with a large enough effect, not every such curve was filed as active;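 further: 0% = uninhibited enzyme and -100% = no enzyme or full thiadiazolimine inhibition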). In outline:
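Reaction: 0.1 nM purified PKM2 with 0.5 mM phosphoenolpyruvate and 0.1 mM ADP, room temperature, 1 h. Readout: luciferase-based ATP luminescence after stop reagent. Activators judged against a 0.3 nM enzyme column.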

Assay [8] deals with Alpha-galactosidase A (Homo sapiens) (UniProt P06280). Briefly: Counterscreen for Glucocerebrosidase Inhibitors: qHTS Assay for Human alpha-Galactosidase at pH 4.5 (AID 992). Further: 0% is about no effect. The procedure, abridged: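 Concentration-response curves (0.7 nM to 77 uM final) were modeled with the Hill equation to give AC50. Reactions: 2 nM enzyme, 80 uM fluorogenic alpha-galactoside, pH 4.5 citric acid buffer, 20 min, room temperature.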

Assay [9] deals with alpha-glucosidase (Oryza sativa, rice) (UniProt Q653V4). The experiment in a line: Counterscreen for Glucocerebrosidase Inhibitors: qHTS Assay for Rice alpha-Glucosidase at pH 5.0 (AID 997).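 Further: 0% = full activity with enzyme and -100% = basal without enzyme.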 In outline:
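Rice alpha-glucosidase (4 nM final) with 400 uM 4-methylumbelliferyl-alpha-D-glucopyranoside in citrate buffer pH 5.0, 20 min at room temperature, stopped at pH 10; fluorescence 365/440 nm, compounds 0.7 nM–77 uM, AC50 from Hill fits.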
(The purpose of a counterscreen is to sort out artefacts and off-target activity.)

The target in assay [10] is Alpha-galactosidase (Coffea arabica) (UniProt Q42656). Briefly: Counterscreen for Glucocerebrosidase Inhibitors: qHTS Assay for Coffee Bean alpha-Galactosidase at pH 5.9 (AID 998).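 Further: plate controls were uninhibited enzyme for no effect and no-enzyme basal signal for full effect.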 The procedure, abridged: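 Compounds were titrated from 0.7 nM to 77 uM against green coffee bean alpha-galactosidase (2 nM) using 80 uM fluorogenic 4-methylumbelliferyl substrate. After 20 min at room temperature, reactions were stopped at pH 10 and read by fluorescence.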
Alpha-galactosidase (Coffea arabica), sequence (Q42656 whole entry, looked up): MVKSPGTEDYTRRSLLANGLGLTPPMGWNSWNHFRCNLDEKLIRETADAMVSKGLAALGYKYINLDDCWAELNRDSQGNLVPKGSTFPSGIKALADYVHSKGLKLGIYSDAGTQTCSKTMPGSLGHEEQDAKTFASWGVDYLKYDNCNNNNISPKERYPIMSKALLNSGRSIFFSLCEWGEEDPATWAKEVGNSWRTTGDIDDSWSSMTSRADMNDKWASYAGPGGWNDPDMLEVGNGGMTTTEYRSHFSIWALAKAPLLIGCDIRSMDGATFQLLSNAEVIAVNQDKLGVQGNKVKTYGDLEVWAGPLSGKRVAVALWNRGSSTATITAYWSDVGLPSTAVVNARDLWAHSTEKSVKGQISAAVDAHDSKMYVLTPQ

Assay [11] is described as follows: qHTS Assay for Lipid Storage Modulators (AID 1519; calls by dose curve; further: potency means the concentration at half of the fitted maximal effect). The settings on record: Drosophila S3 cells, BODIPY lipid droplet/cell ratio, laser cytometry, cells loaded with oleic acid. The procedure, abridged: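 Cells seeded at 5,000 per well were treated with compounds over a concentration series and loaded with oleic acid (400 uM, as added). Lipid droplet fluorescence (488 nm excitation, 500-530 nm channel) was read by laser-scanning cytometry and normalized to 20 uM Triacsin C.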

For assay [12], the target named is Ubiquitin carboxyl-terminal hydrolase 1 (Homo sapiens) (UniProt O94782). The experiment in a line: Inhibitors of USP1/UAF1: Pilot qHTS (AID 504865).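 Further: rhodamine fluorescence freed from ubiquitin-rhodamine substrate followed over time; top concentration of the series differs between compounds; on the % scale 0 is the no-effect control and ±100 the full control effect; nearly all actives have a fitted effect of over 35% in size.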 In outline: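 In 50mM HEPES pH 7.8 containing 0.5mM EDTA, 1mM TCEP, 0.1 mg/ml BSA and 0.01% Tween-20, 1nM USP1/UAF1 is exposed to compound for 15 min, then Ub-Rho (150nM final) is added and fluorescence is read over time.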
Ubiquitin carboxyl-terminal hydrolase 1 (Homo sapiens), sequence (O94782 whole entry, looked up): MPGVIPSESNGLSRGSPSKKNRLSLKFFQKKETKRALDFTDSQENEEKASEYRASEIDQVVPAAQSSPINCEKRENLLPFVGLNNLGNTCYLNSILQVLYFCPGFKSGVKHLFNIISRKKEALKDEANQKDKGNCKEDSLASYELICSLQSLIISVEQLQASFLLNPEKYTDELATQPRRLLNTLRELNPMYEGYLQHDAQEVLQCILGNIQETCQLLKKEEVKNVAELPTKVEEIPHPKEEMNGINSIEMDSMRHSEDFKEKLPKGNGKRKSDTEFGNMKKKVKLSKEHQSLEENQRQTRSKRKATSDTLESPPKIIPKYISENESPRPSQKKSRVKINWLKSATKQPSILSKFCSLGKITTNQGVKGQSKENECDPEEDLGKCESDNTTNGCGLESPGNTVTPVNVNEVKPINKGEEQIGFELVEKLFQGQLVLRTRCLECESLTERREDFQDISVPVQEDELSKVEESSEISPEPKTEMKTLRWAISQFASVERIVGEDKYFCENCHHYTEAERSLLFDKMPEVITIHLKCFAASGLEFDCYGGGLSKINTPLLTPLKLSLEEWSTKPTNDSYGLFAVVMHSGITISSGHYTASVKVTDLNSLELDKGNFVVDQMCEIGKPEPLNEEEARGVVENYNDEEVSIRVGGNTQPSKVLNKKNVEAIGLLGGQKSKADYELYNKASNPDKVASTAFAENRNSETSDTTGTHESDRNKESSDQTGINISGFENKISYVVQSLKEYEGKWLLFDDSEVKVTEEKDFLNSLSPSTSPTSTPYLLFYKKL

The target of assay [13] is DNA dC->dU-editing enzyme APOBEC-3G (Homo sapiens) (UniProt Q9HC16). The experiment in a line: qHTS for inhibitors of Vif-A3G interactions: Validation (AID 588379). Further: 0% is about no effect. The procedure, abridged:
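HeLa cells stably expressing Vif and A3G-eYFP, 700 cells/well, incubated overnight at 37 deg C, then exposed to compound overnight at 37 deg C. Inhibition of Vif-mediated degradation read as increased yellow fluorescence (Ex 488/Em 500-530) by laser-scanning cytometry.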

Assay [14] concerns Zika virus NS2B-NS3 protease. The experiment in a line: Primary screen GU AMC qHTS for Zika virus inhibitors (AID 1347154).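 Further: 0% = no-inhibitor control and -100% = no-enzyme control; nearly all actives have a fitted effect of over 70% in size.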 In outline: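 Fluorogenic AMC-substrate cleavage by noncovalent NS2B-NS3 protease complex (25 nM, pH 8.0 Tris buffer with Tween 20) followed for 15 minutes at room temperature (~20% conversion). Percent inhibition from ex340/em450 signal change, fitted by 4-parameter Hill equation.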

Assay [15] is described as follows: Primary qHTS for small molecule stabilizers of the endoplasmic reticulum resident proteome: Secreted ER Calcium Modulated Protein (SERCaMP) assay (AID 1508630). Further: on the % scale 0 is the no-effect control and ±100 the full control effect. The procedure, abridged:
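GLuc-SERCaMP-expressing SH-SY5Y cells, pretreated 16 h with compound, are challenged with thapsigargin to empty ER calcium stores; after 4 h, coelenterazine is added directly to the medium and luminescence is imaged.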

Assay [16] concerns the target Cytochrome P450 3A4 (Homo sapiens) (UniProt P08684). Briefly: qHTS Assay for Activators of Cytochrome P450 3A4 (AID 885). Further: nearly all actives have a fitted effect of over 65% in size. The procedure, abridged: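 Steps: enzyme/substrate mix dispensed; compound added, 10 min RT; NADPH regeneration solution added, 60 min RT; luciferin detection buffer stops reaction; 20 min later luminescence measured.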
A short description of assay [17]: AP1 Signaling Pathway (AID 357; active means well fitted curve in either direction with a large enough effect, not every such curve was filed as active;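 further: ME-180 reporter cells stimulated with EGF at its EC50 level; on the % scale 0 is the no-effect control and ±100 the full control effect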). The procedure, abridged:
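Cells are seeded overnight, exposed to compound titrations and an EC50 level of EGF for 5 hours at 37 °C, then loaded with CCF4 dye for 2.5 hours. Beta-lactamase activity under the AP-1 element is read as a blue/green ratio.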

Assay [18] in a line: Stat Signaling Pathway (AID 446; active means well fitted curve in either direction with a large enough effect, not every such curve was filed as active;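 further: ME-180 cervical cancer cells given 40 pM IL-6 alongside compound; SIE-controlled beta-lactamase reporter measured as 460/530 nm FRET emission ratio; on the % scale 0 is the no-effect control and ±100 the full control effect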). The procedure, abridged: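 Screening format detects activators and inhibitors alike: ME-180 SIE-bla cells stimulated at 40 pM IL-6 for 5 hrs with compound, then dual-emission beta-lactamase read at 405 nm excitation.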
In assay [19] the target is Mitogen-activated protein kinase 10 (Mus musculus) (UniProt Q61831). The experiment in a line: JNK3 AlphaScreen Assay (AID 530; active means well fitted curve in either direction with a large enough effect, not every such curve was filed as active;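 further: kinase came from lysate of stimulated human HepG2 cells; signal reports phosphorylation of biotinylated GST-cJun 1-79 at Ser73 with 10 µM ATP; on the % scale 0 is the no-effect control and ±100 the full control effect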). The procedure, abridged: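 Compound titrations were preincubated 15 minutes at room temperature with substrate, antibody and pre-activated JNK3-containing HepG2 lysate. Reactions were started with 10 uM ATP and stopped with EDTA-containing bead buffer for AlphaScreen detection.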
A general note: Bead proximity is the source of the signal in Alpha formats.

For assay [20], the target named is Cytochrome P450 2D6 (Homo sapiens) (UniProt P10635). Briefly: qHTS Assay for Inhibitors and Substrates of Cytochrome P450 2D6 (AID 891). Further: potency means the concentration at half of the fitted maximal effect; nearly all actives have a fitted effect of over 60% in size. In outline:
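Human CYP2D6 (5 nM) with 30 uM Luciferin-ME EGE (at Km) in 100 mM KPO4, compound preincubated 10 min, then NADPH regeneration system for 60 min at room temperature. Luciferin read by luminescence; normalized to 1.43 uM quinidine.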

Where [21] appears, read: measured here: cell count channel max response.
Setting [22] is: measured here: lipid channel max response.

Values joined by “and” are separate entries in the source; they are usually repeats but may differ in a detail not shown here. Identical values can stand only once. Records with an inconclusive call do not appear. Active and inactive are the calls of the source. Unless noted, the call rests on the fitted dose curve; in most records, active means well fitted curve in the direction sought with a large enough effect; inconclusive means small, poorly fitted or top-dose-only effect, or another doubt; inactive means no such curve, though single readings can be large; an effect the other way counts as inactive or inconclusive. A value given as a limit tells only on which side of the number the result lay.

3',5'-cyclic-AMP phosphodiesterase 4B (Homo sapiens), sequence (Q07343 whole entry, looked up): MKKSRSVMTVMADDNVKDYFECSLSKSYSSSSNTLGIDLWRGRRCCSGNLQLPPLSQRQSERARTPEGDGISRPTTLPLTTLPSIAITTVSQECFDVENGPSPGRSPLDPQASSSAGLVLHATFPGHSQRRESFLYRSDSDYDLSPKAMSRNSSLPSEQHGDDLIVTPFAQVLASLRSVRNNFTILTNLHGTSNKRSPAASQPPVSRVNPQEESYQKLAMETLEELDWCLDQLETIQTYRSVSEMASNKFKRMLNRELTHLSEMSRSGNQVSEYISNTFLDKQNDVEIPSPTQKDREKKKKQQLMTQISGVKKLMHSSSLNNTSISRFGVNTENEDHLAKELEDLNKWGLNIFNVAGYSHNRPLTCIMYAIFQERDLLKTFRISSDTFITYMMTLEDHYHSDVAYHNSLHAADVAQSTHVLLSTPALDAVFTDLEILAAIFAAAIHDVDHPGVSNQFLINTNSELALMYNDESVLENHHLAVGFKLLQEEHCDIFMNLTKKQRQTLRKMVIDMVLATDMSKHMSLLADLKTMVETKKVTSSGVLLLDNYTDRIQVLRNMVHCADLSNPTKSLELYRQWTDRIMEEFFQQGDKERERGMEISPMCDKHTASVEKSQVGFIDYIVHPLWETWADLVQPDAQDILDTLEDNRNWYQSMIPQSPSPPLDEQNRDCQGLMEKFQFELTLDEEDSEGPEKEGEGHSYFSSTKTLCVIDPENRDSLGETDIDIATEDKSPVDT
Cytochrome P450 3A4 (Homo sapiens), sequence (P08684 whole entry, looked up): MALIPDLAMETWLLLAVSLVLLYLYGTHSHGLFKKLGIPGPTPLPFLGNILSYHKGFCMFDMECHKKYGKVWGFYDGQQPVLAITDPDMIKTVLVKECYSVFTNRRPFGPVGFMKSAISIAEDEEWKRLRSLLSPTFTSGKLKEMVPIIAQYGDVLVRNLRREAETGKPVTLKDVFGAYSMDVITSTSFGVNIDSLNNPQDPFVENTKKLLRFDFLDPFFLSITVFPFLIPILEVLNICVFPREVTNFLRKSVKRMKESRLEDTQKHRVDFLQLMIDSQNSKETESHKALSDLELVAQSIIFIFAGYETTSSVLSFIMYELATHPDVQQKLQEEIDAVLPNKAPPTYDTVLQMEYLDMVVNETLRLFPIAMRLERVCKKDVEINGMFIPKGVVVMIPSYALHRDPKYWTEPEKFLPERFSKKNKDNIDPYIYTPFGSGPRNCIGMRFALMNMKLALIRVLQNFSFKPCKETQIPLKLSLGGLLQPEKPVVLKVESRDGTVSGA
Glucocorticoid receptor (Homo sapiens), sequence (P04150 whole entry, looked up): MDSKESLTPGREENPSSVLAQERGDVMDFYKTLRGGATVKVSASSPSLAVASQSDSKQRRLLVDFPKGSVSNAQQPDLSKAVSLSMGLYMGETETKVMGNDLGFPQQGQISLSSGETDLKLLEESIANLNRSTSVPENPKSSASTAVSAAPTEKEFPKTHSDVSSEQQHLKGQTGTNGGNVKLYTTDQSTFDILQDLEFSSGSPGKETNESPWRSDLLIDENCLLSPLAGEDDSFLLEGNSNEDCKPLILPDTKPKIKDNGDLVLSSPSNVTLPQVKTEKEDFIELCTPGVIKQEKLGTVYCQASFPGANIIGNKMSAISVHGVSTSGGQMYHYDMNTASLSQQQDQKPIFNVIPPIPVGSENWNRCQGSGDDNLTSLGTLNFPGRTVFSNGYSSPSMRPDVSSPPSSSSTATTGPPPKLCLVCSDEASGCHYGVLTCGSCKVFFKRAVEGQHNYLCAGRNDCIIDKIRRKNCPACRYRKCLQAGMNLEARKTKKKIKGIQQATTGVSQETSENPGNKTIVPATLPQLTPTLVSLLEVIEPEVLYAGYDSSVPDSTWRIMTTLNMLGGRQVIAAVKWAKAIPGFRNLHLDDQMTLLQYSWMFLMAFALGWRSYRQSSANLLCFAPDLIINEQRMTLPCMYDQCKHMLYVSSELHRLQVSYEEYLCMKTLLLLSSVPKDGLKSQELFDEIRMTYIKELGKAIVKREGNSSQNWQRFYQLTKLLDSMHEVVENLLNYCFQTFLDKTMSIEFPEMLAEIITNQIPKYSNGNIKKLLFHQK
DNA dC->dU-editing enzyme APOBEC-3G (Homo sapiens), sequence (Q9HC16 whole entry, looked up): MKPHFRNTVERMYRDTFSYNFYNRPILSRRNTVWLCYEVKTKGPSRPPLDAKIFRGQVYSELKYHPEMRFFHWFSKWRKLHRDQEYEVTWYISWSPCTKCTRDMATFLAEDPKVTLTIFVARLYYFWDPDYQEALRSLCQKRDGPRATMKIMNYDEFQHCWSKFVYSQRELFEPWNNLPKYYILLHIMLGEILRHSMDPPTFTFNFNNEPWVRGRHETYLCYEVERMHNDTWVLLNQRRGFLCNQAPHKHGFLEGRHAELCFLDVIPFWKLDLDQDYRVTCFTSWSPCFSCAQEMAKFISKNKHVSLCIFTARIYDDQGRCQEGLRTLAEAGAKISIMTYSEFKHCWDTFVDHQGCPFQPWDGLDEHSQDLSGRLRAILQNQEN
Guanine nucleotide-binding protein G(i) subunit alpha-1 (Homo sapiens), sequence (P63096 whole entry, looked up): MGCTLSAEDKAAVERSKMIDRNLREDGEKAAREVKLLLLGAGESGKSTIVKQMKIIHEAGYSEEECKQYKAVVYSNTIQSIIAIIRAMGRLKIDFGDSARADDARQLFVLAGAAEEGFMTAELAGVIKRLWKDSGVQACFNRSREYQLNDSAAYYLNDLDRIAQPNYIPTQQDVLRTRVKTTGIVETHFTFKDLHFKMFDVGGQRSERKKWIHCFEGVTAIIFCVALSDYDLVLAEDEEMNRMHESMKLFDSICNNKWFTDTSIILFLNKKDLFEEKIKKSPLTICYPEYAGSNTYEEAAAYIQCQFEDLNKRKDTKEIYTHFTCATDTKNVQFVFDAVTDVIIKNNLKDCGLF

Take `N[C@@]1(C(=O)O)CC[C@H](C(=O)O)C1`: the Potency result in assay [1], in assay [4], in [12], in assay [13], in assay [14] and in assay [15] was “inactive” throughout. The Potency in assay [2] and in assay [3] was > 46 µM (inactive) each time. Also, the molecule was classed as inactive in [5], in assay [6], in assay [7], in assay [8], in [9] and in [10]. In assay [11] (at 57.5 µM (top of the series)), the activity change, negative = inhibition is 1.47% (inactive) and 9.82% (inactive) and 2.9% (inactive). In addition, the max response in assay [11] (setting [21]) is -9.77% and 22.3% and -1.79%; in assay [11] (setting [22]), -7.89% and 39.1% and -2.3%.
As for `CC1OC(=O)C(C(C)C)NC(=O)C(C(C)C)OC(=O)C(C(C)C)NC(=O)C(C)OC(=O)C(C(C)C)NC(=O)C(C(C)C)OC(=O)C(C(C)C)NC(=O)C(C)OC(=O)C(C(C)C)NC(=O)C(C(C)C)OC(=O)C(C(C)C)NC1=O` (stereo not given), the Potency result in assay [16], in assay [14] and in assay [15] was “inactive” throughout. Besides, the Potency in assay [11] was 0.316 µM (active). Besides, the max response in assay [11] (setting [21]) is 0.207%; in [11] (setting [22]), -94.2%.
On to `C=C(C)CN1CC[C@@]23c4c5ccc(O)c4O[C@H]2c2[nH]c4ccccc4c2C[C@]3(O)[C@@H]1C5`, for which the Potency result in assay [1], in [4], in assay [16], in assay [13], in assay [14] and in [15] was “inactive” throughout. For the same molecule, in assay [3], the Potency is > 46 µM (inactive).
Consider `CN1CCN(C(=O)OC2c3nccnc3C(=O)N2c2ccc(Cl)cn2)CC1` (stereo not given), for which the outcome in assay [17] and in [18] was inactive. Also, the Potency result in assay [14] and in [15] was “inactive” in each case.
For the molecule `Clc1ccc(C2=CCC[C@H]3CC[C@@H]2N3)cn1`, the Potency in [1] was 15.8 µM (active); in assay [2], > 46 µM (inactive); in assay [3], > 46 µM (inactive). Besides, the result in assay [19] was inactive. Also, the Potency result in assay [16], in assay [12], in assay [13], in assay [14] and in [15] was “inactive” in each case.
Regarding `COc1ccc(-n2nc(C(F)(F)F)cc2-c2ccc(Cl)cc2)cc1`, the molecule was classed as inactive in [17], in [18], in assay [5], in assay [6], in assay [7] and in [8]. The outcome in assay [9] and in [10] was inactive. Further, the Potency in assay [1] is 0.501 µM (active); in assay [2], > 46 µM (inactive); in assay [3], > 46 µM (inactive). Moreover, the Potency result in assay [16], in assay [14] and in assay [15] was “inactive” throughout.
`CCOC(=O)c1cc2c(cn1)[nH]c1ccccc12`: the result in [17] and in [18] was inactive. In addition, the Potency entry in [14] and in assay [15] was “inactive” each time.
Regarding `COc1ccc(C[C@H]2NC[C@H](O)[C@@H]2OC(C)=O)cc1`, the Potency result in [1], in [4], in assay [12], in assay [13], in assay [14] and in assay [15] was “inactive” each time. Further, the values for the Potency in assay [2], in assay [3] and in [20] were > 46 µM (inactive), > 46 µM (inactive) and 7.94 µM (active), respectively.
